# In PubChem BioAssay AID1490 (National Center for Advancing Translational Sciences (NCATS), 2009):
# Values joined by “and” are separate entries in the source; they are usually repeats but may differ in a detail not shown here. Identical values can stand only once. Among all 310,000 compounds or so, about 11,000 (3.5%) were called active. Not shown: some 4% with an inconclusive outcome. For the sample, actives were picked, then their nearest neighbours and some compounds at random. Unmarked numbers belong to inactive results. Calls come from the whole dose curve; as a rule, active = well fitted inhibition curve with a large enough effect; inconclusive = small, poorly fitted or top-dose-only effect, or another doubt; inactive = no such curve, though single readings can be large or run the other way.
# Molecular target: 4'-phosphopantetheinyl transferase ffp (Bacillus subtilis) (UniProt Q9F4F7)
# Test: qHTS Assay for Inhibitors of Bacillus subtilis Sfp phosphopantetheinyl transferase (PPTase);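 note: the enzyme is Sfp with the accession as filed and its product quenches rhodamine fluorescence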;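 for largest response in the series, negative = inhibition: 0% = enzyme reaction without inhibitor and -100% = no enzyme wells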
# Details: Biochemical Sfp PPTase activity
# Outline: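 Compounds were incubated with enzyme (final 15 nM) for 15 min at room temperature before substrate addition started the reaction. Fluorescence at 525 nm excitation, 598 nm emission was recorded immediately and after 30 minutes.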
# Potency is the fitted concentration of half-maximal effect.
Compound,"largest response in the series, negative = inhibition",Potency
CC1CCC(NS(=O)(=O)c2ccc3c(c2)n(C)c(=O)c(=O)n3C)CC1 (stereo not drawn),8.22%,
CCOc1ccc(C(=O)Nc2ccc(CN3CCOCC3)cc2)cc1Cl,8.41%,
Cc1cc(C)c(C#N)c(N2CCC(C(N)=O)CC2)n1,15.7%,
O=C(CN1CCN(S(=O)(=O)c2cc(Cl)ccc2Cl)CC1)c1ccc(O)c(O)c1,,50.1 µM (active)
CC(C)Cn1cnc2c1c(=O)n(CC(=O)NN)c(=O)n2Cc1ccccc1,10.8%,
Cc1nc2nc(SCC(=O)NCc3ccco3)nn2c(C)c1Cc1ccccc1,,50.1 µM (active)
NC(=O)C1CC(=O)N(c2ccc(OCC(=O)NCc3ccccc3)cc2)C1 (stereo not drawn),23.9%,
Cc1nn2c(=O)cc(COC(=O)c3ccc(NC(=O)C(C)(C)C)cc3)nc2s1,18.9%,
O=C(CN1CCN(S(=O)(=O)c2ccc(Cl)s2)CC1)NCc1ccc(Cl)cc1,,56.2 µM (active)
Cc1ccc(NC(=O)CSc2nnc(-c3cnccn3)n2Cc2ccco2)cc1C,-38.6%,
Cc1cccc2c1-c1sc(C(=O)NCCCN3CCc4ccccc4C3)cc1CO2,,44.7 µM (active)
O=C(c1cc2ccccc2o1)N1CCN(Cc2ccccc2)CC1,8.96% and -10.3%,
CCC(C)NCC(=O)Nc1ccc([N+](=O)[O-])cc1C(=O)Nc1ccccc1F (stereo not drawn),8.61%,
Cc1cc(SCC(=O)c2ccccc2)nc(SCC(=O)c2ccccc2)n1,11.4%,
CCN(CC(=O)Nc1cccc(S(N)(=O)=O)c1)Cc1nc2ccccc2c(=O)[nH]1,,50.1 µM (active)
CC(=O)CCC(=O)c1ccc2ccccc2c1,7.52%,
CN(C)c1ccc(-c2nnc(-c3cccnc3)o2)cc1,7.75%,
Cc1nc2cc(C(F)(F)F)ccc2n1CCNc1nc(-c2cc(Cl)c(N)c(Cl)c2)cs1,9.07%,
CC(O)c1nc2c(c(=O)n(C)c(=O)n2C)n1C (stereo not drawn),11.9%,
CN(C(=O)CCN1C(=O)/C(=C/c2ccccc2F)SC1=S)C1CCS(=O)(=O)C1 (stereo not drawn),1.57%,
Cc1ccn(C(CC(=O)c2ccc(Br)cc2)C(=O)O)n1 (stereo not drawn),,22.4 µM (active)
COc1ccc(C2(C#N)CCC(C(=O)O)CC2)cc1OC1CCCC1 (stereo not drawn),3.3%,
Cn1ncc2c(N3CCCCC3)nc(NCCCO)nc21,14.5%,
CCCc1cc(=O)oc2c(C)c(OCC(=O)Nc3ccccn3)ccc12,-8.94%,
CC1CCN(C(=S)c2ccc(-c3ccc(Cl)cc3Cl)o2)CC1,,50.1 µM (active)
O=C(NC1CCCCCCC1)c1cccs1,-20.5%,
CCC(C)NC(=O)C1c2ccccc2Oc2ccccc21 (stereo not drawn),5.93%,
CC1CC(C)CN(CCCNC(=O)c2csc3c2CCCCC3)C1 (stereo not drawn),5.49%,
